Experimental data taken from PubChem BioAssay AID372 (MTDP, 2006).
Among all 100,000 compounds or so, about 770 (0.77%) were called active. Rule as the data show it: active = inhibition above about 50%; inactive = the rest. The full list was thinned out, with actives kept by preference.

Biological target: Gag-Pol polyprotein (Human immunodeficiency virus type 1 group M subtype B (isolate HXB2)) (UniProt P04585)
Assay: RNase H inhibition, HIV 1 Gag Pol polyprotein, FRET biochemical assay, screening (AID 372)
Settings: HIV-1 RT RNase H, FRET RNA/DNA substrate fluorescence; at 10 µM; active compounds read high

Compound	inhibition
COc1ccc(C(=O)NC(=S)Nc2cc(-c3nc4ccccc4s3)ccc2C)cc1	1% (inactive)
COc1ccc(C)cc1NC(=O)COc1cccc2ccccc12	21% (inactive)
Cc1nc2ccccc2n1C(=O)c1ccc([N+](=O)[O-])cc1	0% (inactive)
COc1ccc(OC)c(/C=C2\SC(N3CCCCCC3)=NC2=O)c1	11% (inactive)
O=C1NN(c2ccccc2)C(=O)/C1=C/c1ccc(-c2cccc([N+](=O)[O-])c2)o1	31% (inactive)
O=C(/C(=C\c1ccc([N+](=O)[O-])cc1)n1cncn1)c1ccc(Cl)cc1Cl	16% (inactive)
NC(=O)N/N=C/c1ccccc1OS(=O)(=O)c1ccc([N+](=O)[O-])cc1	11% (inactive)
CCOC(=O)c1c(NC(=O)c2sc3cc(C)ccc3c2Cl)sc(C(N)=O)c1C	10% (inactive)
COc1ccc(-n2nc3cc(C)c(NC(=O)/C=C/c4ccccc4)cc3n2)cc1	42% (inactive)
Brc1cccc(-c2nc(-c3cccnc3)no2)c1	28% (inactive)
COc1ccc(CCNC(=O)c2ccc(C#Cc3ccccc3)cc2)cc1OC	8% (inactive)
COc1cc(OC)cc(C(=O)N2CCN(Cc3ccccc3[N+](=O)[O-])CC2)c1	6% (inactive)
O=C1NC(=O)N(c2ccc3c(c2)OCO3)C(=O)/C1=C/c1ccc(Sc2ccccc2)o1	0% (inactive)
CCOc1ccc(CN2CCN(C(=O)c3cccs3)CC2)cc1	5% (inactive)
Cc1ccc(OCC(=O)Nc2cc(C(F)(F)F)cc(C(F)(F)F)c2)cc1C	0% (inactive)
Cc1ccc2nc3c(N)c(Cl)cc4c3c(c2c1)-c1ccccc1C4=O	56% (active)
O=C(COc1ccc(Cl)cc1)Nc1ccc2oc(-c3ccc(Cl)cc3)nc2c1	54% (active)
C/C(=N/NC(=O)c1ccc2c(c1)OCO2)c1ccc(Br)s1	13% (inactive)
CCOc1ccc2ccccc2c1/C=C(\C#N)C(=O)NCc1ccco1	24% (inactive)
CSc1nnc2c(n1)[nH]c1c(C)cccc12	10% (inactive)
Cc1ccc(C(=O)NC(=S)Nc2ccc(-c3nc4ccccc4s3)cc2)cc1C	35% (inactive)
O=C(Nc1ccc2oc(-c3cccc4ccccc34)nc2c1)c1cc([N+](=O)[O-])ccc1Cl	21% (inactive)
O=C1OC(c2ccccc2)=C/C1=C/c1ccc(Cl)cc1	7% (inactive)

Compound	inhibition
O=C(N/N=C/c1cccc(Cl)c1Cl)c1ccc(O)c(O)c1	56% (active)
C/C(=N\Nc1ccc([N+](=O)[O-])cc1)c1ccc([N+](=O)[O-])o1	8% (inactive)
O=C(Cc1ccc(Cl)cc1)Nc1ccc2oc(-c3ccccc3Cl)nc2c1	54% (active)
O=C(CSc1nnnn1-c1ccccc1)Nc1ccc(C(=O)O)cc1	0% (inactive)
Cc1c(Cl)cccc1-c1ccc(C(=O)Nc2ccc(-c3nc4ccccc4o3)cc2)o1	54% (active)
Cc1ccc(NC(=O)C(=O)NCc2ccc3c(c2)OCO3)cc1	4% (inactive)
Cc1ccc(C(=O)NCc2ccco2)cc1	0% (inactive)
N#C/C(=C/c1ccc(O)cc1)C(=O)Nc1ccc(O)cc1	8% (inactive)
COc1ccc(CCN2C(=O)/C(=C\c3cccc4ccccc34)SC2=S)cc1OC	9% (inactive)
COc1cccc(N2C(=O)NC(=O)/C(=C/c3ccc(OC)c4ccccc34)C2=O)c1	31% (inactive)
O=C(CC1SC(=Nc2ccccc2)N(c2ccccc2)C1=O)Nc1ccc(F)cc1 (centres undefined)	14% (inactive)
O=C(N/N=C/c1cccc(Cl)c1Cl)c1ccc(Cl)c(Cl)c1	5% (inactive)
O=C1NC(=S)N/C1=C\c1ccc(-c2cc([N+](=O)[O-])ccc2O)o1	29% (inactive)
COc1cccc(C(=O)N2c3ccc(C)cc3-c3c(ssc3=S)C2(C)C)c1	13% (inactive)
O=C(Nc1nc2ccc3ccccc3c2s1)c1cccc(Cl)c1	5% (inactive)
CCOc1ccc(C(=O)NCc2ccco2)cc1Cl	6% (inactive)
CC1=C(C(=O)OC2CCCC2)C(c2ccccc2Cl)NC(=O)N1C (centres undefined)	5% (inactive)
O=C(Cn1c(NCCCO)nc2ccccc21)c1ccc(Br)s1	11% (inactive)
O=[N+]([O-])c1ccc(N/N=C/c2cc(Br)c(O)c(Br)c2)cc1	24% (inactive)
Cc1cc(OC(=O)C2CC2)c2c(C)c(Cc3ccccc3)c(=O)oc2c1	55% (active)
O=C(CCN1C(=O)/C(=C/c2ccc(Cl)cc2)SC1=S)Nc1nccs1	10% (inactive)
CC(=O)c1ccc(NS(=O)(=O)c2cccc(S(=O)(=O)c3ccc(Cl)c(Cl)c3)c2)cc1	10% (inactive)
Cc1ccc(C(=O)Nc2ccc3oc(-c4c(F)c(F)c(F)c(F)c4F)nc3c2)cc1	52% (active)

Compound	inhibition
Cc1c(OCc2c(F)cccc2Cl)ccc2c3c(c(=O)oc12)CCC3	0% (inactive)
COc1cccc(OC)c1C(=O)Nc1cc(C)ccn1	0% (inactive)
CCOC(=O)c1ccc(NC(=O)CSc2nnnn2-c2c(C)cc(C)cc2C)cc1	55% (active)
COc1ccc(CN2CCN(C(=O)c3cccs3)CC2)c(OC)c1	5% (inactive)
COc1ccc(C2CC(=O)N(CCCN(C)C)C2)cc1 (centres undefined)	2% (inactive)
CC(=O)N(C)c1ccc(NC(=O)/C=C/c2cccc3ccccc23)cc1	53% (active)
O=S(=O)(Oc1ccc2ccccc2c1)c1cc(Cl)c(Cl)cc1Cl	58% (active)
O=c1[nH]c(-c2ccc(Br)cc2)nc2ccccc12	13% (inactive)
COc1ccc(C(=O)NC(=S)Nc2ccc3nn(-c4ccc(F)cc4)nc3c2)cc1[N+](=O)[O-]	38% (inactive)
COc1ccc(/C=C2/SC(=S)NC2=O)cc1I	39% (inactive)
CCN(CC)C(=O)c1sc(NC(=O)C(C)(C)C)c(C(=O)OC)c1C	43% (inactive)
Cc1no[n+]([O-])c1COc1ccc(/C=C2\NC(=S)NC2=O)cc1	4% (inactive)
N#C/C(=C/c1cn(-c2ccccc2)nc1-c1cc2ccccc2oc1=O)C(N)=O	8% (inactive)
Cc1ccc(C(=O)Nc2ccccc2)cc1[N+](=O)[O-]	7% (inactive)
CC(CCC(=O)Nc1nc2ccccc2s1)CC(=O)Nc1nc2ccccc2s1 (centres undefined)	15% (inactive)
Cc1ccc2nc(-c3ccc(NC(=O)/C=C/c4ccc(Cl)cc4)cc3)oc2c1	48% (inactive)
CCCC(C)C(=O)Nc1cccc([N+](=O)[O-])c1C (centres undefined)	11% (inactive)
CCOC(=O)C1=C(C)N=c2s/c(=C\c3ccc(-c4cc(C)c(C)c([N+](=O)[O-])c4)o3)c(=O)n2C1c1ccccc1 (centres undefined)	46% (inactive)
COC(=O)C1=C(C(=O)OC)SC2(S1)C(C(=O)OC)=C(C(=O)OC)SC1=C2c2ccccc2N(C)C1(C)C	11% (inactive)
O=C(NC(=S)Nc1ccc2oc(-c3ccc(Cl)cc3)nc2c1)c1ccc(F)cc1	57% (active)
O=C(CSc1nc2ccccc2s1)NNC(=S)NC1CCCCC1	56% (active)
O=C(NC1CCCCC1)c1cccc(C(F)(F)F)c1	11% (inactive)
COc1ccc(CSCC(=O)N/N=C/c2ccccc2O)cc1	14% (inactive)

Compound	inhibition
Cc1ccc(C(=O)Nc2ccc3nn(-c4ccc(Cl)cc4)nc3c2)cc1[N+](=O)[O-]	51% (active)
COc1ccc(/C=C/C(=O)NC(=S)Nc2ccc(S(=O)(=O)N=C(N)N)cc2)cc1	57% (active)
COc1cc2ccccc2cc1C(=O)Nc1ccc(C)c(NC(=O)c2cc3ccccc3cc2OC)c1	28% (inactive)
O=[N+]([O-])c1ccc(N/N=C/c2ccc(Cl)c([N+](=O)[O-])c2)cc1	8% (inactive)
CCc1c(C)c2ccc(OCc3ccccc3)c(C)c2oc1=O	16% (inactive)
CSCCNS(=O)(=O)c1ccc(C)c([N+](=O)[O-])c1	0% (inactive)
CCN(CC)C(=O)c1sc(NC(=O)/C=C/C(=O)O)c(C(=O)OC)c1C	70% (active)
Cc1cc(C)cc(NCc2ccc3c(c2)OCO3)c1	9% (inactive)
Cc1cc(/C=C2/SC(=S)NC2=O)c(C)n1-c1ccc(Cl)cc1	2% (inactive)
COc1ccc(OCCOc2c(Cl)cc(/C=C3\SC(=S)NC3=O)cc2OC)cc1	47% (inactive)
Cc1c(Cl)c(=O)oc2cc(OCC(=O)c3ccc(Cl)cc3)ccc12	50% (active)
CCOC(=O)CC1(c2ccccc2)SC(NC(C)=O)=NN1C(C)=O (centres undefined)	0% (inactive)
COc1ccccc1NC(=O)c1ccc(-c2ccc([N+](=O)[O-])cc2OC)o1	30% (inactive)
O=[N+]([O-])c1ccc(N/N=C/c2ccc(O)c(Br)c2)cc1	50% (active)
CCOc1ccc(C(=O)NCc2ccco2)cc1OCC	50% (active)
CC(=O)NC(NC(=S)Nc1sc2c(c1C#N)CCCC2)C(Cl)(Cl)Cl (centres undefined)	20% (inactive)
CC(c1ccccc1)C1CC(=O)N(c2ccc(F)cc2)C1=O (centres undefined)	0% (inactive)
Cc1ccccc1OCCOc1ccc(/C=c2\sc3nc4ccccc4n3c2=O)cc1	5% (inactive)
COc1ccc(NC(=O)C(=O)NCc2ccc(Cl)cc2)cc1	52% (active)
COc1ccc(OC)c(NC(=O)CN(CCc2ccccc2)S(=O)(=O)c2ccccc2)c1	15% (inactive)
